# Data from PubChem BioAssay (EPA / NIEHS).
# The source made the active and inactive calls. How the source made its calls: active means hit-call score of the fitted dose curve at least 0.9, where 1 is the maximum; inactive means score below 0.9.
# Assays:
# Conditions in all cases: mRNA level, 48 h; actives raise or lower the signal
# [1] = read-out: Peroxisomal acyl-coenzyme A oxidase 1 (ACOX1) gene, ACOX1 (gene 51); test: LTEA_HepaRG_ACOX1: Life Technologies and Expression Analysis (LTEA) Assay for Peroxisomal acyl-coenzyme A oxidase 1 (ACOX1) gene using HepaRG (AID 2283467)
# Procedure, shortened: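 Human HepaRG hepatic cultures, 48 h treatment with test chemicals up to 100 uM. ACOX1 expression read by qRT-PCR relative to 0.5% DMSO vehicle.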
# [2] = read-out: Alkaline Phosphatase, Placental (ALPP) gene, ALPP (gene 250); test: LTEA_HepaRG_ALPP: Life Technologies and Expression Analysis (LTEA) Assay for Alkaline Phosphatase, Placental (ALPP) gene using HepaRG (AID 2283468);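 on AC50: differentiated human HepaRG liver cells in serum-free induction medium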
# Procedure, shortened: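 HepaRG, 48 h plating then 48 h dosing, serum-free induction medium, 0.5% DMSO. 8 conc, half-log, max 100 uM, duplicates. Endpoint: ALPP transcript by qRT-PCR, housekeeping-normalized; gain or loss fitted vs DMSO.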
# [3] = read-out: Bcl-2 (BAD) gene, BAD (gene 572); test: LTEA_HepaRG_BAD: Life Technologies and Expression Analysis (LTEA) Assay for Bcl-2 (BAD) gene using HepaRG (AID 2283469)
# Procedure, shortened: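 Activity values reflect up- or down-regulation of BAD mRNA in human HepaRG hepatic cells treated 48 h in serum-free medium, with eight-point half-log dosing capped at 100 uM and 0.5% DMSO vehicle.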
# [4] = read-out: Bcl-2 (BAX) gene, BAX (gene 581); test: LTEA_HepaRG_BAX: Life Technologies and Expression Analysis (LTEA) Assay for Bcl-2 (BAX) gene using HepaRG (AID 2283470)
# Procedure, shortened: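 Human HepaRG cells treated in duplicate for 48 h across eight concentrations (max 100 uM, 0.5% DMSO); BAX expression measured by qRT-PCR.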
# [5] = read-out: adenosine kinase (ADK) gene, ADK (gene 132); test: LTEA_HepaRG_ADK: Life Technologies and Expression Analysis (LTEA) Assay for adenosine kinase (ADK) gene using HepaRG (AID 2283471)
# Procedure, shortened: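 Read-out is ADK transcript level measured by qRT-PCR and normalised to three housekeeping genes. Cells are human HepaRG, dosed for 48 h at up to 100 uM in 0.5% DMSO. Gain or loss of signal is fitted against DMSO controls.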
# [6] = read-out: BCL2L11 (gene 10018); test: LTEA_HepaRG_BCL2L11: Life Technologies and Expression Analysis (LTEA) Assay for Bcl-2 (BCL2L11) gene using HepaRG (AID 2283473)
# Procedure, shortened: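 Read-out is BCL2L11 transcript level by qRT-PCR, normalized to three housekeeping genes and fitted bidirectionally against 0.5% DMSO vehicle. HepaRG cells received chemicals for 48 h in serum-free induction medium, 100 uM down in half-log dilutions.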
# [7] = read-out: Apolipoprotein A-V (APOA5) gene, APOA5 (gene 116519); test: LTEA_HepaRG_APOA5: Life Technologies and Expression Analysis (LTEA) Assay for Apolipoprotein A-V (APOA5) gene using HepaRG (AID 2283474)
# Procedure, shortened: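 Readout is APOA5 transcript level by qRT-PCR on Fluidigm dynamic arrays, normalized to three housekeeping genes. HepaRG cultures received chemicals for 48 h at up to 100 uM (half-log steps, 0.5% DMSO), with gain or loss scored relative to DMSO.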
# [8] = read-out: Apoptosis regulator Bcl-2 (Homo sapiens) (UniProt P10415); test: LTEA_HepaRG_BCL2: Life Technologies and Expression Analysis (LTEA) Assay for Bcl-2 gene using HepaRG (AID 2283475);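 further: BCL2 transcript by TaqMan qRT-PCR normalised to ACTB GAPDH and POLR2A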
# Procedure, shortened: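 Each chemical was tested in duplicate on HepaRG cultures held in serum-free induction medium for 48 h, highest concentration 100 uM with half-log dilutions. Transcript levels came from multiplexed qRT-PCR, normalised to housekeeping genes; activity was scored in either direction relative to DMSO.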
# [9] = read-out: Caspase-3 (Homo sapiens) (UniProt P42574); test: LTEA_HepaRG_CASP3: Life Technologies and Expression Analysis (LTEA) Assay for cysteine-aspartic acid protease (CASP3) using HepaRG (AID 2283477)
# Procedure, shortened: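 Read-out is CASP3 mRNA level by TaqMan qRT-PCR in human HepaRG cells after 48 h chemical exposure. Eight half-log concentrations topping at 100 uM were tested in 0.5% DMSO; gain or loss was fitted relative to DMSO.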
# [10] = read-out: Cytochrome P450 (CYP24A1), CYP24A1 (gene 1591); test: LTEA_HepaRG_CYP24A1: Life Technologies and Expression Analysis (LTEA) Assay for Cytochrome P450 (CYP24A1) using HepaRG (AID 2283478)
# Procedure, shortened: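 HepaRG, 48 h chemical exposure, 8-pt half-log CRC from 100 uM, 0.5% DMSO vehicle, duplicates. Endpoint: CYP24A1 mRNA by Fluidigm TaqMan qRT-PCR, normalized ACTB/GAPDH/POLR2A; gain/loss fit vs DMSO.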
# [11] = read-out: Cytochrome P450 (CYP1A2), CYP1A2 (gene 1544); test: LTEA_HepaRG_CYP1A2: Life Technologies and Expression Analysis (LTEA) Assay for Cytochrome P450 (CYP1A2) using HepaRG (AID 2283479)
# Procedure, shortened: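 CYP1A2 transcript induction or loss, quantified by Fluidigm qRT-PCR against three housekeeping genes, was fitted bidirectionally against 0.5% DMSO controls. Human HepaRG cells received eight half-log concentrations from 100 uM over 48 h.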
# [12] = read-out: cysteine-aspartic acid protease (CASP8), CASP8 (gene 841); test: LTEA_HepaRG_CASP8: Life Technologies and Expression Analysis (LTEA) Assay for cysteine-aspartic acid protease (CASP8) using HepaRG (AID 2283480)
# Procedure, shortened: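 Concentration-response in duplicate up to 100 uM (half-log steps, 0.5% DMSO) on differentiated HepaRG cultures for 48 h. Expression change of CASP8 mRNA is determined by TaqMan qRT-PCR with housekeeping-gene normalization.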
# [13] = read-out: Cytochrome P450 (CYP2B6), CYP2B6 (gene 1555); test: LTEA_HepaRG_CYP2B6: Life Technologies and Expression Analysis (LTEA) Assay for Cytochrome P450 (CYP2B6) using HepaRG (AID 2283481)
# Procedure, shortened: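 HepaRG cells plated 48 h, switched to serum-free induction medium, then dosed 48 h (8 points, half-log from 100 uM, 0.5% DMSO). RNA isolated; CYP2B6 expression measured by qRT-PCR; gain or loss fitted relative to DMSO.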
# [14] = read-out: Cytochrome P450 2C19 (Homo sapiens) (UniProt P33261); test: LTEA_HepaRG_CYP2C19: Life Technologies and Expression Analysis (LTEA) Assay for CYP2C19 using HepaRG (AID 2283482)
# Procedure, shortened: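 Transcript levels of CYP2C19 were quantified by qRT-PCR after HepaRG cells were treated for 48 hours with test chemicals up to 100 uM (eight half-log concentrations, 0.5% DMSO vehicle). Gain or loss of signal was fitted relative to DMSO.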
# [15] = read-out: CYP2C8 (gene 1558); test: LTEA_HepaRG_CYP2C8: Life Technologies and Expression Analysis (LTEA) Assay for CYP2C8 using HepaRG (AID 2283483)
# Procedure, shortened: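 This is a transcriptional endpoint in HepaRG cultures: 48 h exposure, highest concentration 100 uM. CYP2C8 mRNA is quantified by TaqMan qRT-PCR.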
# [16] = read-out: CYP2C9 (gene 1559); test: LTEA_HepaRG_CYP2C9: Life Technologies and Expression Analysis (LTEA) Assay for CYP2C9 using HepaRG (AID 2283484)
# Procedure, shortened: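 Eight-point concentration-response (highest 100 uM, half-log dilutions) in HepaRG cells for 48 h; CYP2C9 expression by qRT-PCR normalized to ACTB, GAPDH, POLR2A. Bidirectional fit, DMSO baseline.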
# [17] = read-out: CYP2E1 (gene 1571); test: LTEA_HepaRG_CYP2E1: Life Technologies and Expression Analysis (LTEA) Assay for CYP2E1 using HepaRG (AID 2283485)
# Procedure, shortened: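 Assay uses 48 h exposure of HepaRG hepatic cells, eight concentrations to 100 uM. Expression of CYP2E1 is quantified by TaqMan qRT-PCR with ACTB, GAPDH and POLR2A normalization; curves fitted in both directions relative to vehicle.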
# [18] = read-out: CYP4A11 (gene 1579); test: LTEA_HepaRG_CYP4A11: Life Technologies and Expression Analysis (LTEA) Assay for CYP4A11 using HepaRG (AID 2283486)
# Procedure, shortened: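 HepaRG, 48 h chem exposure, 8 conc (100 uM top, half-log), 0.5% DMSO vehicle; qRT-PCR readout, housekeeping-gene normalized; bidirectional curve fit vs DMSO baseline.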
# [19] = read-out: Bcl-2 (BID) gene, BID (gene 637); test: LTEA_HepaRG_BID: Life Technologies and Expression Analysis (LTEA) Assay for Bcl-2 (BID) gene using HepaRG (AID 2283476)
# Procedure, shortened: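 Assay used HepaRG hepatic cells treated 48 h in serum-free medium with half-log dilutions from 100 uM. Endpoint: BID mRNA, qRT-PCR, normalized to ACTB/GAPDH/POLR2A.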
# [20] = read-out: Alpha-fetoprotein (AFP) gene, AFP (gene 174); test: LTEA_HepaRG_AFP: Life Technologies and Expression Analysis (LTEA) Assay for Alpha-fetoprotein (AFP) gene using HepaRG (AID 2283472)
# Procedure, shortened: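 Measures AFP mRNA change in HepaRG after 48 h chemical exposure (8 half-log concentrations, highest 100 uM, 0.5% DMSO). Fold change relative to DMSO, fitted in both directions.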
# Chain of Apoptosis regulator Bcl-2 (Homo sapiens) (P10415 whole entry, looked up): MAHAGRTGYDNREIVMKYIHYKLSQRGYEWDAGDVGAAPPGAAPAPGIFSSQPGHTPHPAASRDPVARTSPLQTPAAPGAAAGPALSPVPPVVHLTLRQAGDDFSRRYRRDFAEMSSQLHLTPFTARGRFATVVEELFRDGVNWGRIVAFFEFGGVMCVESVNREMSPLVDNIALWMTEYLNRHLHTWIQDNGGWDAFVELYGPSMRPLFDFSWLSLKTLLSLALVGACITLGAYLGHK
# Chain of Caspase-3 (Homo sapiens) (P42574 whole entry, looked up): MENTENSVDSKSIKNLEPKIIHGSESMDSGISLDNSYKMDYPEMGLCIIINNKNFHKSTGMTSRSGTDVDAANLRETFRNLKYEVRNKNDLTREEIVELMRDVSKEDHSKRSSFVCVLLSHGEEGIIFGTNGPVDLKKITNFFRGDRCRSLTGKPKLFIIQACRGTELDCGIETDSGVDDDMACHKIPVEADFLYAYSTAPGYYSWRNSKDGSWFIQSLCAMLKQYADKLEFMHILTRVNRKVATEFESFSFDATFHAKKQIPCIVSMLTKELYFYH
# Chain of Cytochrome P450 2C19 (Homo sapiens) (P33261 whole entry, looked up): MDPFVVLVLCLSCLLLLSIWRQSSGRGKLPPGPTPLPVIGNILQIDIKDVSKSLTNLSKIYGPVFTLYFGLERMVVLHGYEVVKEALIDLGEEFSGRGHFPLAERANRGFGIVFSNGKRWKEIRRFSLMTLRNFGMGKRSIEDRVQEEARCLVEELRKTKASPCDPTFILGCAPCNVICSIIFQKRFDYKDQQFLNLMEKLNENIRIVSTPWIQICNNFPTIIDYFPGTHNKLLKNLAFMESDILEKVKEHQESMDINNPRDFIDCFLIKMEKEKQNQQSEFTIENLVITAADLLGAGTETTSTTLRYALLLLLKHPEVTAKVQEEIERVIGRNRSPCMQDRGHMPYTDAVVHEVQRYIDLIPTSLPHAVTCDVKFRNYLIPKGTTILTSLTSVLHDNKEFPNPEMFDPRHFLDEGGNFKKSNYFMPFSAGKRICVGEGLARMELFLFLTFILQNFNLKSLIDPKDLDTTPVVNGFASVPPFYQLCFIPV
smiles,measurement,setting,value
Cc1cc(O)ccc1Cl,outcome,[1],inactive
same,outcome,[2],inactive
same,outcome,[3],inactive
same,outcome,[4],inactive
same,outcome,[5],inactive
same,outcome,[6],inactive
same,outcome,[7],inactive
same,outcome,[8],inactive
same,outcome,[9],inactive
same,outcome,[10],inactive
same,outcome,[11],inactive
same,outcome,[12],inactive
same,outcome,[13],inactive
same,outcome,[14],inactive
same,outcome,[15],inactive
same,outcome,[16],inactive
same,outcome,[17],inactive
same,outcome,[18],inactive
Nn1cnnc1,outcome,[1],inactive
same,outcome,[2],inactive
same,outcome,[3],inactive
same,outcome,[4],inactive
same,outcome,[5],inactive
same,outcome,[6],inactive
same,outcome,[7],inactive
same,outcome,[8],inactive
same,outcome,[19],inactive
same,outcome,[9],inactive
same,outcome,[10],inactive
same,outcome,[11],inactive
same,outcome,[12],inactive
same,outcome,[13],inactive
same,outcome,[14],inactive
same,outcome,[15],inactive
same,outcome,[16],inactive
same,outcome,[17],inactive
same,outcome,[18],inactive
CC(C)(O)C(=O)Nc1ccc([N+](=O)[O-])c(C(F)(F)F)c1,outcome,[1],inactive
same,AC50,[2],0.0354 µM (active)
same,AC50,[3],0.0265 µM (active)
same,outcome,[4],inactive
same,outcome,[5],inactive
same,AC50,[6],0.0415 µM (active)
same,AC50,[7],0.0349 µM (active)
same,outcome,[8],inactive
same,AC50,[19],0.0296 µM (active)
same,outcome,[9],inactive
same,outcome,[10],inactive
same,AC50,[11],0.0406 µM (active)
same,AC50,[13],44.3 µM (active)
same,outcome,[14],inactive
same,outcome,[15],inactive
same,outcome,[16],inactive
same,AC50,[17],37.1 µM (active)
same,AC50,[18],42 µM (active)
Nc1ccc(-c2ccc(N)cc2)cc1,outcome,[1],inactive
same,outcome,[2],inactive
same,outcome,[3],inactive
same,outcome,[4],inactive
same,outcome,[5],inactive
same,outcome,[20],inactive
same,outcome,[6],inactive
same,outcome,[7],inactive
same,outcome,[8],inactive
same,outcome,[19],inactive
same,outcome,[9],inactive
same,outcome,[10],inactive
same,outcome,[11],inactive
same,AC50,[13],50 µM (active)
same,outcome,[14],inactive
same,outcome,[15],inactive
same,outcome,[16],inactive
same,AC50,[17],12.3 µM (active)
same,AC50,[18],33.1 µM (active)
C1CC2OC2CC1C1CO1 (stereo unspecified),outcome,[1],inactive
same,outcome,[2],inactive
same,outcome,[3],inactive
same,outcome,[4],inactive
same,outcome,[5],inactive
same,outcome,[20],inactive
same,outcome,[7],inactive
same,outcome,[8],inactive
same,outcome,[9],inactive
same,outcome,[10],inactive
same,outcome,[11],inactive
same,outcome,[12],inactive
same,AC50,[13],7.5 µM (active)
same,outcome,[14],inactive
same,outcome,[15],inactive
same,outcome,[16],inactive
same,outcome,[17],inactive
same,outcome,[18],inactive
Oc1ccc(C(c2ccc(O)cc2)(C(F)(F)F)C(F)(F)F)cc1,AC50,[1],83.8 µM (active)
same,AC50,[2],83 µM (active)
same,outcome,[3],inactive
same,outcome,[4],inactive
same,AC50,[5],81.6 µM (active)
same,outcome,[20],inactive
same,AC50,[6],78.9 µM (active)
same,outcome,[7],inactive
same,outcome,[8],inactive
same,outcome,[9],inactive
same,outcome,[10],inactive
same,outcome,[11],inactive
same,outcome,[12],inactive
same,AC50,[13],92 µM (active)
same,AC50,[14],85.8 µM (active)
same,outcome,[15],inactive
same,outcome,[16],inactive
same,AC50,[17],79.4 µM (active)
same,AC50,[18],76.6 µM (active)
